S2 tox: reduces viability in counter-screen for ATXN expression inhibitors; S2 cells (HEK-293 line with an ATXN2-luciferase reporter) viability, CellTiter-Fluor protease fluorescence, 24 h; Potency, µM (top dose mostly 56.7 µM), actives largely listed as cytotoxic; 400,000 tested, 0.49% active; AID 651635; further: nearly all actives have a fitted effect of over 40% in size
DT40 TDP1 no CPT: qHTS for Inhibitors of human tyrosyl-DNA phosphodiesterase 1 (TDP1): qHTS in cells in absence of CPT | DT40 Tdp1-/- hTDP1 cells, no CPT, ATP luminescence, 48 h | Potency, µM (series often up to 46.2 µM), for the others: at the top dose activity change, negative = growth inhibition, most hits filed as inhibitors | 420,000 tested, 15% active | AID 686978, 2013; further: on the % scale 0 is the no-effect control and ±100 the full control effect; nearly all actives have a fitted effect of over 55% in size
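Luminescent ATP content (CellTiter-Glo) served as the growth readout. Knockout chicken DT40 cells expressing human TDP1 were exposed to compounds without camptothecin for a minimum 48 hr at 37 °C.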
TGFb inhibitor: inhibitors of TGF-b signaling; AID 588855; Potency, µM (series often up to 46.1 µM), for inactives: top-dose activity, negative = inhibition, hits mostly inhibitors; 410,000 tested, 1.2% active; HepG2 CAGA-GFP TGF-b/SMAD3 reporter, GFP fluorescence, 18 h; TGF-beta stimulated, 500 pg/mL final; further: on the % scale 0 is the no-effect control and ±100 the full control effect; nearly all actives have a fitted effect of over 65% in size
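Inhibition of TGF-beta-driven CAGA-GFP reporter expression in HEPG2 cells is measured by cellular GFP fluorescence after 18 h stimulation with 500 pg/mL recombinant TGF-beta in 1% FBS medium at 37 degrees C.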
HepG2 viability: HepG2 cytotoxicity, counter-screen for TGF-b inhibitors | HepG2 CAGA-GFP viability, ATP luminescence, 18 h | Potency, µM (doses to about 46.1 µM), for the others: top-dose activity change, negative = cytotoxicity, hits mostly cytotoxic | 410,000 tested, 0.76% active | AID 588856
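CellTiter-Glo luminescence gave cytotoxicity after 18 hours at 37 degrees C. The cells were HepG2 CAGA-GFP in 1% FBS DMEM, stimulated with 500 pg/mL TGF-beta after compound addition. %Activity was normalised to no-cell wells (complete cell-killing) and DMSO (no toxicity), and curves were fitted and classified.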
ATXN2 expr inh: reduces ATXN2 reporter expression in HEK-293 cells | 360,000 tested, 0.72% active | HEK-293 ATXN2-luciferase reporter, luminescence, 24 h | Potency, µM (titrated, usually from 57 µM), without a hit: at the highest dose activity change, negative = inhibition, usual class: inhibitors; further: on the % scale 0 is the no-effect control and ±100 the full control effect; nearly all actives have a fitted effect of over 55% in size
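ATXN2-luciferase reporter cells (luciferase flanked by upstream and downstream ATXN2 gene portions) were treated 24 h at 37 °C with compounds at up to 57 uM. SteadyGlo luminescence gave expression; GF-AFC fluorescence gave viability.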
DT40 TDP1 CPT: growth inhibition of DT40 Tdp1-/-;hTDP1 cells with camptothecin (screen for TDP1 inhibitors). AID 686979. Potency, µM (series often up to 46.2 µM), for the others: top-dose activity change, negative = growth inhibition, most hits filed as inhibitors. 420,000 tested, 12% active. chicken DT40 Tdp1-/-;hTDP1 cells + 20 nM CPT, ATP luminescence, 48 h; further: on the % scale 0 is the no-effect control and ±100 the full control effect; nearly all actives have a fitted effect of over 55% in size
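Chicken DT40 Tdp1-/- cells complemented with human TDP1, 400 cells/well, exposed to compounds plus 20 nM camptothecin for at least 48 h at 37 C; viability read as ATP content by CellTiter-Glo luminescence.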
Starred values were filed as active, the others as inactive; [ ] = dose if it differs, or a comment. Most compounds without a hit are left out; they make up all but 17% or so of the library. The call rests on the fitted dose curve; in most records, active means well fitted curve in the direction sought with a large enough effect; inconclusive means small, poorly fitted or top-dose-only effect, or another doubt; inactive means no such curve, though single readings can be large; an effect the other way counts as inactive or inconclusive. Potency means the concentration at half of the fitted maximal effect.

Screening Cc1cc(C)c([N+](=O)[O-])cc1NC(=O)CCSc1ccccc1Cl returned S2 tox inactive, DT40 TDP1 no CPT 15µM*, TGFb inhibitor -25%, HepG2 viability -37% and DT40 TDP1 CPT inconclusive.
Screening C=CCn1c(SCC(=O)c2ccccc2)nnc1-c1cc2ccccc2o1 returned S2 tox inactive, DT40 TDP1 no CPT inconclusive, TGFb inhibitor 4%, HepG2 viability -1%, ATXN2 expr inh -7% and DT40 TDP1 CPT 23µM*.
For Cc1cc(C)c(C)c(OCC(O)CN2CCN(c3ccccn3)CC2)c1 (stereo not given) the results were S2 tox inactive, DT40 TDP1 no CPT -21%, TGFb inhibitor -30%, HepG2 viability -29%, ATXN2 expr inh -12% and DT40 TDP1 CPT inconclusive.
Screening CCCCOc1cccc(C(=O)Nc2cccc(-c3nc4ncccc4o3)c2C)c1 returned S2 tox inconclusive, DT40 TDP1 no CPT inconclusive, TGFb inhibitor inconclusive, HepG2 viability -39%, ATXN2 expr inh inconclusive and DT40 TDP1 CPT inconclusive.
O=C1NC(c2ccccc2)=C(c2ccccc2)C1=O was read as S2 tox inactive, DT40 TDP1 no CPT -5%, TGFb inhibitor 16%, HepG2 viability 4%, ATXN2 expr inh 10% and DT40 TDP1 CPT -12%.
`CCN(Cc1ccccc1)C(=O)c1cccc(S(=O)(=O)N2CCN(c3ccccc3)CC2)c1` gave S2 tox inactive, DT40 TDP1 no CPT 21µM*, TGFb inhibitor -10%, HepG2 viability -27%, ATXN2 expr inh -24% and DT40 TDP1 CPT 16µM*.
O=C(NCc1ccco1)C1CCCN1C(=O)Nc1ccccc1Cl (stereo not given) was read as S2 tox inactive, DT40 TDP1 no CPT 9%, TGFb inhibitor -6%, HepG2 viability 0%, ATXN2 expr inh -2%[11.3 µM] and DT40 TDP1 CPT -1%.
`C(=Nc1ccc(/C=C/c2ccnc3ccccc23)cc1)c1ccco1` gave DT40 TDP1 no CPT 13µM*, TGFb inhibitor -2%, HepG2 viability -30% and DT40 TDP1 CPT 16µM*.
Screening Cc1[nH]n(-c2ccccc2)c(=O)c1C(c1ccccc1C(=O)O)c1c(C)[nH]n(-c2ccccc2)c1=O returned S2 tox inactive, DT40 TDP1 no CPT 6%, TGFb inhibitor -3%, HepG2 viability 6%, ATXN2 expr inh -3% and DT40 TDP1 CPT -19%.
For CCOc1ccc(NC(=O)Cn2nc3c(cc2=O)CC(C)CC3)cc1 (stereo not given) the results were DT40 TDP1 no CPT -9%, TGFb inhibitor -14%, HepG2 viability -8% and DT40 TDP1 CPT 7%.
`CC1(Oc2cccnc2Cl)CCN(Cc2ccc(OC(F)(F)F)cc2)C1` (stereo not given) gave S2 tox inactive, DT40 TDP1 no CPT 18µM*, TGFb inhibitor -32%, HepG2 viability -24%, ATXN2 expr inh -13% and DT40 TDP1 CPT 21µM*.
`Cc1ccc(Cl)cc1N1CCN(c2nc3ccc(C(=O)c4ccccc4)cc3n3cnnc23)CC1` gave DT40 TDP1 no CPT 23µM*, TGFb inhibitor 0%, HepG2 viability -30% and DT40 TDP1 CPT 18µM*.
Screening COC(=O)Nc1ccc(S(=O)(=O)N2c3ccccc3CCC2C)cc1 (stereo not given) returned S2 tox inactive, DT40 TDP1 no CPT 2.6µM*, TGFb inhibitor inconclusive, HepG2 viability -16%, ATXN2 expr inh inconclusive and DT40 TDP1 CPT 4.6µM*.
`Cc1cccc(NC(=O)CNC(=O)CN2CCN(C)CC2)c1C` gave S2 tox inactive, DT40 TDP1 no CPT -8%, TGFb inhibitor 3%, HepG2 viability -2%, ATXN2 expr inh -14% and DT40 TDP1 CPT 7%.
